High-throughput results as filed in PubChem BioAssay.
DAX1 inh-1: DAX1 (NR0B1) inhibitors, primary screen, cell-based, HEK293, Gal4-DAX1, luciferase luminescence | Nuclear receptor subfamily 0 group B member 1 (Homo sapiens), P51843 | HEK293 Gal4-DAX1 luciferase reporter | inhibition, % at 6.75 µM | hit rate 0.99% among 340,000 | AID 504766, 2011;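 active = inhibition above the mean over all tested compounds plus 3 SD, cut at about 4.2% in these data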;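 note: 0% = DAX1-transfected cells with DMSO and 100% = empty-vector control cells with DMSO; inhibition shows as a rise in luminescence from relieved DAX1 repression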
hcDAF-12 act: H. contortus DAF-12 nuclear receptor activators, primary screen, cell-based, luminescence, HEK293, lit1-tk-luc reporter. HEK293 hcDAF-12 lit1-tk-luc reporter; 0% DMSO, 100% Δ7-dafachronic acid. activation, % at 6.8 µM. hit rate 1.4% among 370,000. AID 652067, 2013;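 active = activation above the mean of all tested compounds plus 3 SD, cut at about 5.5% in these data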;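 note: 100% = response to 3 µM Δ7-dafachronic acid high control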
ssDAF-12 act: S. stercoralis DAF-12 nuclear receptor activators, primary screen, cell-based, luminescence, HEK293, GRIP1 co-expression, lit1-tk-luc | Nuclear hormone receptor DAF-12 (Strongyloides stercoralis) | HEK293 ssDAF-12/GRIP1 lit1-tk-luc reporter; % of 3 µM dafachronic acid response | activation, % at 6.8 µM | hit rate 1% among 370,000 | AID 652126, 2013;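 active = activation above the mean over all tested compounds plus 3 SD, cut at about 0.9% in these data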;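 note: 0% = DMSO-only wells and 100% = 3 µM delta7-dafachronic acid wells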
DAX1 inh-2: DAX1 (NR0B1) inhibitors on StAR promoter, primary screen, cell-based, luminescence, SF-1 (NR5A1), full-length DAX-1 | HEK293T StAR-luciferase reporter, SF-1/DAX-1 repression relief | inhibition, % at 6.8 µM | hit rate 1.1% among 370,000 | AID 652010, 2013;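 active = inhibition above the mean over all tested compounds plus 3 SD, cut at about 3.6% in these data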;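 note: 0% = DAX-1 cells with DMSO and 100% = cells lacking DAX-1 with DMSO; higher inhibition means more luminescence from relief of DAX-1 repression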
hgDAF-12 ag: H. glycines DAF-12 receptor agonists, primary screen, cell-based, luminescence, HEK293, GAL4 fusion, UAS-luciferase | Nuclear hormone receptor DAF-12 (Heterodera glycines), GAL4 fusion | AID 687014, 2013 | HEK293 GAL4-hgDAF12 UAS-luciferase reporter, agonist luminescence; normalized to butyrate control | hit rate 1.8% among 370,000 | activation, % at 6.8 µM;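 active = activation above a cutoff set at the mean of all screened compounds plus 3 SD, cut at about 10% in these data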;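 note: 0% = DMSO wells and 100% = sodium butyrate wells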
DAX1 conf: DAX1 (NR0B1) inhibitors relieving SF-1 repression, confirmation, cell-based, luminescence, HEK293T, full-length DAX-1, SF-1 activated StAR promoter; shares compounds with DAX1 inh-2; HEK293T StAR-promoter luciferase reporter, SF-1/DAX-1 repression; inhibition, % at 6.8 µM; hit rate 87% among 2,400; AID 652134, 2013;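 active = inhibition above the average of every tested compound plus 3 SD, cut at about 3.8% in these data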;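 note: 0% = DAX-1 cells with DMSO and 100% = no DAX-1 control cells with DMSO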
Target sequence (P51843 whole entry, looked up): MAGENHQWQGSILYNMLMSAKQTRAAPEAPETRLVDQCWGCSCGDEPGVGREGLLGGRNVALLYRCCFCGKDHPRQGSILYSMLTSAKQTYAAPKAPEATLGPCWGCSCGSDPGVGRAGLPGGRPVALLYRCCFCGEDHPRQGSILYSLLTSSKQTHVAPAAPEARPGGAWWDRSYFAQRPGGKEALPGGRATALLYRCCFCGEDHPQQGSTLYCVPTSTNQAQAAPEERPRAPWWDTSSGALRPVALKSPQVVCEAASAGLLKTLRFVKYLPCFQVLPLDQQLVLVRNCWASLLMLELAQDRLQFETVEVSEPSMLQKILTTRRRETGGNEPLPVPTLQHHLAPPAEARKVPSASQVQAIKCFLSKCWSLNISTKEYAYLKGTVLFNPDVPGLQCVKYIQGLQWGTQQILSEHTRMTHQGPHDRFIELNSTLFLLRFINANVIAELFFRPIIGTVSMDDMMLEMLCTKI
SF1 mutant ctr: StAR reporter signal changes without DAX1, counter-screen for DAX1 inhibitor project, cell-based, luminescence, AF-2 mutant SF-1, transactivation; shares compounds with DAX1 inh-2; inhibition, % at 6.8 µM; HEK293 StAR-luciferase, SF-1 AF2 mutant; hit rate 78% among 2,400;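 active = inhibition above the mean of all tested compounds plus 3 SD, cut at about 3% in these data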;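 note: 0% = DAX-1 transfected cells with DMSO and 100% = cells without DAX-1 with DMSO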
LXRb hcDAF ctr: LXR agonists, Gal4 luciferase reporter, confirmation, counter-screen for hcDAF-12 agonist project, cell-based, luminescence, HEK293, H. contortus campaign; activation, % at 6.8 µM; HEK293 Gal4-LXR tk-luc reporter, 24 h; normalized: DMSO 0%, positive control 100%; shares compounds with hcDAF-12 act; 3,400 tested, under 10 active;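 active = mean percent activation of the reporter above a cutoff set as the average over tested compounds plus their standard deviation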
hcDAF12 ag: H. contortus DAF-12 receptor agonists, confirmation, cell-based, luminescence, HEK293, lit1-tk-luc, triplicate; HEK293 hcDAF-12 lit1-tk-luc reporter; % of Δ7-dafachronic acid response; shares compounds with hcDAF-12 act; activation, % at 6.8 µM; AID 743032, 2013; hit rate 61% among 3,400;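 active = mean activation across triplicate tests above the threshold derived from the earlier primary screen, cut at about 5.5% in these data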;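 note: 0% = DMSO only wells and 100% = 3 µM Δ7-dafachronic acid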
hgDAF12 ag: H. glycines DAF-12 receptor agonists, confirmation, cell-based, luminescence, HEK293, GAL4-LBD fusion; shares compounds with hgDAF-12 ag; HEK293 GAL4-hgDAF12 luciferase reporter, agonist mode; percent of butyrate response; activation, % at 6.8 µM; hit rate 80% among 3,300;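 active = mean activation over triplicate wells above the hit cutoff derived from the earlier primary screen, cut at about 11% in these data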;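 note: 0% = DMSO low control and 100% = 2 mM sodium butyrate high control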
LXRb DAF12 ctr: LXR agonists, Gal4 luciferase reporter, confirmation, counter-screen for hgDAF-12 agonist project, cell-based, luminescence, HEK293, H. glycines campaign; activation, % at 6.8 µM; 24 h; 3,300 tested, under 10 active; shares compounds with hgDAF-12 ag;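 active = mean activation of the triplicate above a set limit carried over from the primary screen, none filed active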
Starred values were filed as active, the others as inactive; nt = not tested or not shown; ! = not active in a repeat. Rows were chosen to be rich in hits. Some 4.1% of all compounds tested hit in one or more screens of this group.

SMILES	DAX1 inh-1	hcDAF-12 act	ssDAF-12 act	DAX1 inh-2	hgDAF-12 ag	DAX1 conf	SF1 mutant ctr	hgDAF12 ag	LXRb DAF12 ctr	others
O=C(Nc1ccccc1)OCCc1ccccn1	5.8*	4	-1	9.3*	14*	7.4*	4.2*	11*	1
CC(C)N(C[C@@H]1CSCCS(=O)(=O)N1)C(C)C	nt	1	-1	2	-3	nt	nt	nt	nt
COc1cccc(C(=O)/C=C2\Sc3ccccc3N2C)c1	1	13*	2.6*	5.4*	28*	11*	10*	22*	1	LXRb hcDAF ctr=2;hcDAF12 ag=9.1*
O=C(O)c1cc(N/N=C/c2ccc3c(c2)OCCO3)ccc1Cl	-4	3	0	4.6*	17*	13*	6.0*	23*	1
O=C(Nc1ccc2c(c1)OCO2)c1cc(Cl)ccn1	2	5	0	6.5*	16*	12*	5.3*	17*	1
O=C(CCCc1ccccn1)c1ccccc1	1	7.7*	0	5.6*	18*	11*	5.8*	11*	1	LXRb hcDAF ctr=1;hcDAF12 ag=3
Cc1ccc(NC(=O)c2cc3ccccc3o2)nc1	1	14*	1.5*	16*	19*	17*	9.9*	19*	1	LXRb hcDAF ctr=2;hcDAF12 ag=14*
CCOc1ccc(/C=N/n2c(-c3n[nH]c4c3CCC4)n[nH]c2=S)cc1	nt	-2	-1	-1	7	nt	nt	nt	nt
CC(=O)O[C@H]1CC[C@]2(C)C3CC[C@]4(C)[C@@H]([C@H](C)/C=C/[C@H](C)C(C)C)CC[C@H]4[C@@]34C=C[C@]2(C1)N(C(=O)c1ccccc1)O4 (stereo not given in full)	nt	-1	-1	0	2	nt	nt	nt	nt
CCC1CCC/C1=N\NC(=O)c1ccoc1C (stereo not given)	1	4	0	11*	17*	0	0	5	0
COc1ccc(C2=Nc3ccccc3N(C(=O)c3ccc4ncccc4c3)C2C(=O)NC(C)(C)C)cc1 (stereo not given)	nt	11*	1.3*	5.5*	23*	11*	5.8*	15*	1	LXRb hcDAF ctr=1;hcDAF12 ag=12*
Cc1ccc(-n2c(=S)[nH]c3nc4c(cc3c2=O)COC(C)(C)C4)cc1	-1	3	-1	0	2	nt	nt	nt	nt
O=C(Nc1ccc(F)cc1F)c1ccc2nc(N3CCOCC3)sc2c1	-1	-1	-1	0	-2	nt	nt	nt	nt
CC(C)c1cc(C(C)C)c(S(=O)(=O)N2CCC(C(=O)NCc3cccs3)CC2)c(C(C)C)c1	nt	-2	-2	-2	-4	nt	nt	nt	nt
Cc1ccc(-c2nc3c4ccccc4ccn3c2Cc2ccccc2)cc1	0	4	0	0	2	nt	nt	nt	nt
COc1cccc(C(=O)Nc2nnc(-c3ccccc3)s2)c1OC	1	7.0*	0	5.5*	19*	7.6*	4.0*	14*	1	LXRb hcDAF ctr=1;hcDAF12 ag=4
C/C(N)=C(/C#N)C(=O)CSc1nnc(-c2ccc(OC(F)F)cc2)o1	6.3*!	6.8*!	0	4.8*	20*	11*	8.2*	14*	1	LXRb hcDAF ctr=1;hcDAF12 ag=7.3*
Cc1ccc(N/N=C(\C#N)C(=N)N2CCCCCC2)cc1	2	12*	2.0*	10*	19*	16*	6.8*	23*	1	LXRb hcDAF ctr=2;hcDAF12 ag=9.7*
COc1nc(OC)nc(N2CCC(C(=O)NCc3cccc(OC)c3OC)CC2)n1	nt	-3	-1	-1	-2	nt	nt	nt	nt
CC1CCCN(C(=O)c2ccc(-c3ccccc3Cl)o2)C1 (stereo not given)	4	2	0	7.8*	18*	12*	6.3*	15*	1
Cc1ccc2nc(-c3ccc(NC(=O)C(C)N4C(=O)c5ccccc5C4=O)cc3)sc2c1 (stereo not given)	3	8.6*	1	6.2*	21*	8.8*	5.8*	13*	1	LXRb hcDAF ctr=1;hcDAF12 ag=5
Cc1ccc(-c2cc(-c3ccccc3Cl)[nH]n2)c(O)c1	6.8*	10*	1.4*	6.0*	20*	14*	8.0*	21*	1	LXRb hcDAF ctr=1;hcDAF12 ag=11*
CCOc1ccc(Oc2c(Cl)c(Br)nn(Cc3cccc4ccccc34)c2=O)cc1	nt	-1	-1	0	0	nt	nt	nt	nt
COP(=O)(O)C(COCCC(CC(C)C)NC(=O)OCc1ccccc1[N+](=O)[O-])NC(=O)OCc1ccccc1 (stereo not given)	nt	0	-2	nt	6	nt	nt	nt	nt
CCOC(=O)[C@]12CCCC=C1N(CCCOC)C(=O)[C@@H]2CC(=O)NCc1cccc2ccccc12	nt	-2	-1	0	-2	nt	nt	nt	nt
Cc1c(CCOC(=O)c2ccc([N+](=O)[O-])cc2)sc[n+]1CC(=O)c1ccccc1	2	-2	-1	-1	-4	nt	nt	nt	nt
Cc1ccsc1C(=O)Nc1ccc2c(c1)OCCO2	-1	5	-1	4.6*	21*	14*	7.7*	15*	1
Cc1ccc(/C=C2/CCc3c([nH]c4ccccc34)C2=O)cc1	3	10*	1	5.3*	18*	24*	9.1*	22*	1	LXRb hcDAF ctr=2;hcDAF12 ag=5.8*
CCCC[C@H]1C2CC(OC(=O)Nc3ccc(C)cc3)C(C2)[C@H]2CCCCN21 (stereo not given in full)	nt	0	-1	0	-1	nt	nt	nt	nt
CC(C)=NOC(=O)c1c(C)noc1-c1snnc1C	1	-1	-2	0	-2	nt	nt	nt	nt
